# PubChem BioAssay (EPA / NIEHS)
# Values joined by “and” are separate entries in the source; they are usually repeats but may differ in a detail not shown here. Identical values can stand only once. Results filed as inconclusive are left out. Active and inactive are the calls of the source. Rule for the calls, unless noted: active = hit-call score of the fitted dose curve at least 0.9, where 1 is the maximum; inactive = score below 0.9.
# Experiments:
# [1] = ACEA_ER_80hr: ACEA Biosciences xCELLigence Real-Time Cell Analysis on Estrogen Receptor Agonism for Proliferation (AID 2282667; active = hit-call score of the fitted dose curve at least 0.9, where 1 is the maximum); details: T47D proliferation, impedance (xCELLigence), 80 h
# Outline: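 Real-time electrical impedance tracked growth of the human breast line T47D, with the 80 h post-dosing value used. Dosing spanned eight 1:4 steps down from a 100 uM final top concentration, run in duplicate.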
# [2] = ATG_CRE_CIS: Attagene CIS-FACTORIAL HepG2 Assay for human cAMP Responsive Element (CRE) binding protein 3 (AID 2282926); details: HepG2 CRE cis-reporter, Attagene multiplexed mRNA; actives raise or lower the signal
# Outline: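 Assay format: transient reporter transfection of HepG2, 24 h treatment, total RNA isolation with DNase I step. Reporter abundance read by fluorescence after PCR and capillary separation; DMSO-normalised gain or loss fitting.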
# [3] = target: CCAAT/enhancer-binding protein beta (Homo sapiens) (UniProt P17676); assay: ATG_C_EBP_CIS: Attagene CIS-FACTORIAL HepG2 Assay for human CCAAT/Enhancer Binding Protein (C/EBP) beta (AID 2282927); details: HepG2 Attagene cis-factorial transcription factor reporter; actives raise or lower the signal
# Outline: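 Following a 24 h incubation with test chemical, transfected HepG2 cells yielded RNA whose reporter transcripts were quantified by RT-PCR and fluorescent capillary electrophoresis, with DMSO serving as baseline for bidirectional fitting.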
# [4] = ATG_CMV_CIS: Attagene CIS-FACTORIAL HepG2 Assay for human CMV (Internal Marker) (AID 2282928); details: HepG2 CMV promoter reporter, transcription factor profiling; actives raise or lower the signal;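 note: endpoint acts as a background internal control marker rather than a target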
# Outline: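 Readout: fluorescent reporter cDNA fragments separated by capillary electrophoresis after RT-PCR and HpaI cut. Cells: HepG2 carrying transfected cis-promoter reporter constructs, dosed 24 h. Endpoint serves as background internal-marker control, fit bidirectionally versus DMSO.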
# [5] = ATG_DR4_LXR_CIS: Attagene CIS-FACTORIAL HepG2 Assay for human Liver X Receptor (LXR), DR4 submotif (AID 2282929); details: HepG2 Attagene DR4 cis-reporter, mRNA transcription; actives raise or lower the signal
# Outline: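 Cells were transfected with multiple reporter transcription units, exposed to chemicals for 24 hours, then lysed for RNA. Reporter mRNA induction was measured by RT-PCR with capillary electrophoresis detection and fitted in both directions relative to DMSO.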
# [6] = target: Aryl hydrocarbon receptor (Homo sapiens) (UniProt P35869); assay: ATG_Ahr_CIS: Attagene CIS-FACTORIAL HepG2 Assay for human Aryl Hydrocarbon Receptor (Ahr) (AID 2282930); details: HepG2 AhR cis-factorial reporter transcription; actives raise or lower the signal
# Outline: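 Values derive from bidirectional fitting against DMSO negative control. Underlying signal: cis-element reporter mRNA in transiently transfected HepG2, harvested 24 h post-dose and measured by RT-PCR plus capillary electrophoresis.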
# [7] = ATG_AP_1_CIS: Attagene CIS-FACTORIAL HepG2 Assay for human Activator Protein 1 (AP-1) (AID 2282931); details: HepG2 Attagene cis-factorial AP-1 reporter mRNA; actives raise or lower the signal
# Outline: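 Endogenous transcription-factor activity in human HepG2 liver cells is read through a cis-promoter reporter transcript, sampled 24 h after dosing. Detection uses RT-PCR with capillary electrophoresis; values come from bidirectional fitting relative to DMSO.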
# [8] = ATG_AP_2_CIS: Attagene CIS-FACTORIAL HepG2 Assay for human Activator Protein 2 (AP-2) (AID 2282932); details: HepG2 AP-2 cis-reporter, Attagene transcription factor profiling; actives raise or lower the signal
# Outline: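 Cells (HepG2) transfected with promoter-driven reporter constructs, treated 24 h. Total RNA reverse-transcribed, reporter cDNA PCR-amplified, FAM-labelled by primer extension, digested, resolved by capillary electrophoresis. Activity fitted both directions versus DMSO.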
# [9] = ATG_BRE_CIS: Attagene CIS-FACTORIAL HepG2 Assay for human Bone Morphogenetic Protein (BMP) Response Element (BRE) (AID 2282933); details: HepG2 BMP response element reporter, Attagene transcription factor profiling; actives raise or lower the signal
# Outline: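 After a 24 h chemical treatment, transiently transfected HepG2 cells were lysed for RNA; reporter transcripts were quantified by fluorescent RT-PCR and capillary electrophoresis, normalised to DMSO.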
# [10] = target: Retinoic acid receptor alpha (Homo sapiens) (UniProt P10276); assay: ATG_DR5_RAR_CIS: Attagene CIS-FACTORIAL HepG2 Assay for human Retinoic Acid Receptor Alpha (RARE), DR5 submotif (AID 2282934); details: HepG2 Attagene cis-factorial RARE DR5 reporter, mRNA; actives raise or lower the signal
# Outline: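 Endpoint fitted in both directions relative to DMSO as negative control. It reflects DR5 cis-element reporter mRNA induction in transiently transfected HepG2 cells, measured 24 h after dosing through RT-PCR and fluorescent capillary electrophoresis.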
# [11] = target: Transcription factor E2F1 (Homo sapiens) (UniProt Q01094); assay: ATG_E2F_CIS: Attagene CIS-FACTORIAL HepG2 Assay for human E2F Transcription Factor 1 (AID 2282935); details: HepG2 Attagene cis-reporter, E2F reporter RNA transcripts; actives raise or lower the signal
# Outline: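 First, HepG2 cells were transfected with reporter transcription units. Next, they were dosed for 24 h. Then RNA was isolated, converted to cDNA, PCR-amplified, FAM-labeled, HpaI-digested and analyzed by capillary electrophoresis.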
# [12] = ATG_E_Box_CIS: Attagene CIS-FACTORIAL HepG2 Assay for human Enhancer Box (E-box) (AID 2282936); details: HepG2 E-box cis-reporter transcription, actives raise or lower the signal
# Outline: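 Endogenous transcription factor activity was sensed in human HepG2 liver cells through transfected cis-promoter reporter units. After 24 h of dosing, total RNA was reverse-transcribed and reporter cDNA resolved by capillary electrophoresis.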
# [13] = ATG_M_61_CIS: Attagene CIS-FACTORIAL HepG2 Assay for M61 Transcription Factor (Internal Marker) (AID 2282937); details: HepG2 Attagene CIS-FACTORIAL M61 internal marker reporter; actives raise or lower the signal
# Outline: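 Cells were transfected with reporter units under cis-regulatory promoters, treated with chemicals for 24 h, then lysed for RNA. Reporter transcripts were quantified by RT-PCR and capillary electrophoresis, and activity was fitted bidirectionally against DMSO.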
# [14] = ATG_EGR_CIS: Attagene CIS-FACTORIAL HepG2 Assay for human Early Growth Response 1 (EGR1) (AID 2282938); details: HepG2 Attagene CIS-FACTORIAL EGR reporter mRNA; actives raise or lower the signal
# Outline: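 Endogenous TF activity in HepG2 liver cells was gauged through cis-promoter reporter constructs transiently transfected. After 24 h dosing, reporter mRNA was quantified by RT-PCR and capillary electrophoresis, and curves fitted in both directions versus DMSO.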
# [15] = ATG_M_19_CIS: Attagene CIS-FACTORIAL HepG2 Assay for M19 Transcription Factor (Internal Marker) (AID 2282939); details: HepG2 Attagene CIS-FACTORIAL M19 internal marker reporter; actives raise or lower the signal
# Outline: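 In this multiplexed cell assay, transiently transfected HepG2 reporter units report endogenous transcription-factor activity; after 24 hours of treatment, labelled reporter cDNA fragments are quantified by capillary electrophoresis and fitted bidirectionally against DMSO.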
# [16] = ATG_ERE_CIS: Attagene CIS-FACTORIAL HepG2 Assay for Estrogen Response Element (ERE) (AID 2282940); details: HepG2 ERE cis-reporter, Attagene RNA transcript; actives raise or lower the signal
# Outline: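 Measuring endogenous transcription factor output, the assay doses transfected HepG2 cells for 24 hours and quantifies reporter transcripts by fluorescent RT-PCR and capillary electrophoresis, with DMSO as baseline.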
# [17] = ATG_Ets_CIS: Attagene CIS-FACTORIAL HepG2 Assay for human Erythroblast Transformation Specific (ETS) (AID 2282941); details: HepG2 ETS cis-reporter transcription, actives raise or lower the signal
# Outline: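 RT-PCR/capillary electrophoresis fluorescence read-out of reporter mRNA; HepG2 transient multi-reporter transfection; 24 h compound exposure; gain or loss of signal fitted bidirectionally relative to DMSO.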
# [18] = target: Hepatocyte nuclear factor 3-beta (Homo sapiens) (UniProt Q9Y261); assay: ATG_FoxA2_CIS: Attagene CIS-FACTORIAL HepG2 Assay for human Forkhead box A2 (FOXA2) (AID 2282942); details: HepG2 cis-reporter transcription factor activity, 24 h; actives raise or lower the signal
# Outline: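 Endogenous transcription factor activity was read in HepG2 cells carrying transiently transfected cis-promoter reporter units. After 24 h dosing, reporter mRNA was quantified by RT-PCR and capillary electrophoresis, and values fitted bidirectionally versus DMSO.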
# [19] = ATG_FoxO_CIS: Attagene CIS-FACTORIAL HepG2 Assay for human Forkhead box O (FoxO) (AID 2282943); details: HepG2 Attagene cis-reporter, FoxO element, mRNA; actives raise or lower the signal
# Outline: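 Values reflect reporter mRNA induction or loss in HepG2 cells 24 h post-dosing, fitted bidirectionally with DMSO as negative control and baseline. Detection used RT-PCR and fluorescence capillary electrophoresis.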
# [20] = ATG_GATA_CIS: Attagene CIS-FACTORIAL HepG2 Assay for human GATA Binding Protein (AID 2282944); details: HepG2 GATA cis-element reporter, Attagene multiplex mRNA; actives raise or lower the signal
# Outline: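 Measures endogenous transcription factor-driven reporter mRNA in HepG2 cells transiently carrying cis-regulated constructs. 24 h dosing; RNA via oligo(dT) reverse transcription, PCR, HpaI digestion, capillary electrophoresis; fitted relative to DMSO.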
# Sequence of Transcription factor E2F1 (Homo sapiens) (Q01094 whole entry, looked up): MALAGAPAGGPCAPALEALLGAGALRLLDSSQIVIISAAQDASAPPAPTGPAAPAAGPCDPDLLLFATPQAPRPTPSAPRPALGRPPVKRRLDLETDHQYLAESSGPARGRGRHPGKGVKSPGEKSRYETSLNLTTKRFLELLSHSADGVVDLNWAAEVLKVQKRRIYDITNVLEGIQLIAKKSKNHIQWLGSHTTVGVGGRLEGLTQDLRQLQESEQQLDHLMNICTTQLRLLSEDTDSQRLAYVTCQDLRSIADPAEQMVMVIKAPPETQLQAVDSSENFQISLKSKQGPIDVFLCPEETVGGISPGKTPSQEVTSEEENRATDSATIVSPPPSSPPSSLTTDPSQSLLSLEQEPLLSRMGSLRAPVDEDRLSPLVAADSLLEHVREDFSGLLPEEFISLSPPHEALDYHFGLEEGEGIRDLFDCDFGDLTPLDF
# Sequence of Aryl hydrocarbon receptor (Homo sapiens) (P35869 whole entry, looked up): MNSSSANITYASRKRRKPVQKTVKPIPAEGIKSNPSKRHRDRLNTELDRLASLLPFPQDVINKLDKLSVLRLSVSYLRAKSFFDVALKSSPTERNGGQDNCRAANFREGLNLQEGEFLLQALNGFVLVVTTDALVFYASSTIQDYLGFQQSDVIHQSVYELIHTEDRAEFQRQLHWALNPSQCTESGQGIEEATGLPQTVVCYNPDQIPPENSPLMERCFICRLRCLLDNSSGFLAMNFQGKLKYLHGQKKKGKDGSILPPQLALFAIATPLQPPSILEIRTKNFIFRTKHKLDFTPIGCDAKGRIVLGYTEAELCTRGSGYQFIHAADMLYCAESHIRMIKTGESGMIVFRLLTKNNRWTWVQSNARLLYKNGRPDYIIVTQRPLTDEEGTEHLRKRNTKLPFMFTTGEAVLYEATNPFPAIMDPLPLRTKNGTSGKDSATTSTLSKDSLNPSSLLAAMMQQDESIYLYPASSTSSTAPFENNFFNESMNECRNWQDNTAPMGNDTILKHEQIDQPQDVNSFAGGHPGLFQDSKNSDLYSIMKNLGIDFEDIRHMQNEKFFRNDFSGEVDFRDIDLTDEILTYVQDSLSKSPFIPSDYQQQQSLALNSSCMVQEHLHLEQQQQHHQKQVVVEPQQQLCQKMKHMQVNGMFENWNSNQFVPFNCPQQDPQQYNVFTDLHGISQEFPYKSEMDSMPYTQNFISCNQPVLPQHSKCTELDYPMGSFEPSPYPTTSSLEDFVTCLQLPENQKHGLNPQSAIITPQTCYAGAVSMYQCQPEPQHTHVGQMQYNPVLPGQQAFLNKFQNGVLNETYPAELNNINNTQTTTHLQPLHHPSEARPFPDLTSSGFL
# Sequence of CCAAT/enhancer-binding protein beta (Homo sapiens) (P17676 whole entry, looked up): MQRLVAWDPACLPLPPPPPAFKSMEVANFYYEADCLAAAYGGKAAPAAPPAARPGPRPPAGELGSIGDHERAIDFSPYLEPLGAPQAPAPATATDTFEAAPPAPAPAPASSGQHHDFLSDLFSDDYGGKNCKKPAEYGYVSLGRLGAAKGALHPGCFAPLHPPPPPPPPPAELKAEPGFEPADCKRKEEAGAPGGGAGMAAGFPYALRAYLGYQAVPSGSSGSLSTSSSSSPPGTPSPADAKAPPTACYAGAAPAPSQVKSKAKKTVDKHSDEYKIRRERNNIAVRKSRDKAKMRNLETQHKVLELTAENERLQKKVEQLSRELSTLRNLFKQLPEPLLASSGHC
# Sequence of Hepatocyte nuclear factor 3-beta (Homo sapiens) (Q9Y261 whole entry, looked up): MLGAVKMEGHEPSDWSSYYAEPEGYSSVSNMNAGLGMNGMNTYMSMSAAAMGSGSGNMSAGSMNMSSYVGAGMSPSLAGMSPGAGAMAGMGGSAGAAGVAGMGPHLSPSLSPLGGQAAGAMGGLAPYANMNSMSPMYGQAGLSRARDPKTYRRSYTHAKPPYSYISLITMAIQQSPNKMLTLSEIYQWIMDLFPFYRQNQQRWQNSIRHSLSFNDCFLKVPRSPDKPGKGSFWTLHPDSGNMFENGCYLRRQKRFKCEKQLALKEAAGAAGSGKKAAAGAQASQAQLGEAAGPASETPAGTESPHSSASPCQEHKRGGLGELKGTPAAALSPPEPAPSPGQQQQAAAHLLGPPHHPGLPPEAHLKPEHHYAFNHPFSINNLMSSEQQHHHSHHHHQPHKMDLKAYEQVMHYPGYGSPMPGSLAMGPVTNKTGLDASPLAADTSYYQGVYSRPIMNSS
# Sequence of Retinoic acid receptor alpha (Homo sapiens) (P10276 whole entry, looked up): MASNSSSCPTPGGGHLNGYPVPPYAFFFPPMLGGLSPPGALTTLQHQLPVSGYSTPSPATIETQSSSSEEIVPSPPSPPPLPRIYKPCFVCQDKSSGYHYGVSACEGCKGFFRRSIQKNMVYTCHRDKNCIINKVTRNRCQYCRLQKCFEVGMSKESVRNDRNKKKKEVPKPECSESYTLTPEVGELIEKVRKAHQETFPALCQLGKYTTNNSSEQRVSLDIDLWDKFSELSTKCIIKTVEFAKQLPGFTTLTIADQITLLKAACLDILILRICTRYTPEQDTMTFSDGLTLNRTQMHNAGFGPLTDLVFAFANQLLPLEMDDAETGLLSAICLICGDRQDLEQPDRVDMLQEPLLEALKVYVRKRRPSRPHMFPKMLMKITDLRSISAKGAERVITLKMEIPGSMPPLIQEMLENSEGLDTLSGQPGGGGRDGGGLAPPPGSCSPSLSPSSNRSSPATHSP
smiles,measurement,setting,value
CC(C)=CCCC(C)CCOC(=O)C(C)C (stereo not drawn),outcome,[1],inactive
same,outcome,[2],inactive
same,outcome,[3],inactive
same,outcome,[4],inactive
same,outcome,[5],inactive
same,outcome,[6],inactive
same,outcome,[7],inactive
same,outcome,[8],inactive
same,outcome,[9],inactive
same,outcome,[10],inactive
same,outcome,[11],inactive
same,outcome,[12],inactive
same,outcome,[13],inactive
same,outcome,[14],inactive
same,outcome,[15],inactive
same,outcome,[16],inactive
same,outcome,[17],inactive
same,outcome,[18],inactive
same,outcome,[19],inactive
same,outcome,[20],inactive
OCC(F)(F)C(F)(F)C(F)(F)C(F)F,outcome,[1],inactive
same,outcome,[2],inactive
same,outcome,[3],inactive
same,outcome,[4],inactive
same,outcome,[5],inactive
same,outcome,[6],inactive
same,outcome,[7],inactive
same,outcome,[8],inactive
same,outcome,[9],inactive
same,outcome,[10],inactive
same,outcome,[11],inactive
same,outcome,[12],inactive
same,outcome,[13],inactive
same,outcome,[14],inactive
same,outcome,[15],inactive
same,outcome,[16],inactive
same,outcome,[18],inactive
same,outcome,[19],inactive
same,outcome,[20],inactive
OCCCC(F)(F)C(F)(F)C(F)(F)F,outcome,[1],inactive
same,outcome,[2],inactive
same,outcome,[3],inactive
same,outcome,[4],inactive
same,outcome,[5],inactive
same,outcome,[6],inactive
same,outcome,[7],inactive
same,outcome,[8],inactive
same,outcome,[9],inactive
same,outcome,[10],inactive
same,outcome,[11],inactive
same,outcome,[12],inactive
same,outcome,[13],inactive
same,outcome,[14],inactive
same,outcome,[15],inactive
same,outcome,[16],inactive
same,outcome,[18],inactive
same,outcome,[19],inactive
same,outcome,[20],inactive
CNC(=S)NC,outcome,[1],inactive
same,outcome,[2],inactive
same,outcome,[3],inactive
same,outcome,[4],inactive
same,outcome,[5],inactive
same,outcome,[6],inactive
same,outcome,[7],inactive
same,outcome,[8],inactive
same,outcome,[9],inactive
same,outcome,[10],inactive
same,outcome,[11],inactive
same,outcome,[12],inactive
same,outcome,[13],inactive
same,outcome,[14],inactive
same,outcome,[15],inactive
same,outcome,[16],inactive
same,outcome,[18],inactive
same,outcome,[19],inactive
same,outcome,[20],inactive
O=C(O)C(F)(F)C(F)(F)C(F)(F)C(F)(F)C(F)(F)C(F)(F)C(F)(F)C(F)(F)C(F)(F)C(F)F,AC50,[1],18.8 µM (active)
same,outcome,[2],inactive
same,outcome,[3],inactive
same,outcome,[4],inactive
same,outcome,[5],inactive
same,outcome,[6],inactive
same,AC50,[7],26.6 µM (active)
same,outcome,[8],inactive
same,outcome,[9],inactive
same,outcome,[10],inactive
same,outcome,[11],inactive
same,outcome,[12],inactive
same,outcome,[13],inactive
same,outcome,[14],inactive
same,outcome,[15],inactive
same,AC50,[16],26.3 µM (active)
same,outcome,[18],inactive
same,outcome,[19],inactive
same,outcome,[20],inactive
O=S(=O)(O)c1ccc2ccccc2c1,outcome,[1],inactive
same,outcome,[2],inactive
same,outcome,[3],inactive
same,outcome,[4],inactive
same,outcome,[5],inactive
same,AC50,[6],42.7 µM (active) and 40.3 µM (active)
same,outcome,[7],inactive
same,outcome,[8],inactive
same,outcome,[9],inactive
same,outcome,[11],inactive
same,outcome,[12],inactive
same,outcome,[13],inactive
same,outcome,[14],inactive
same,outcome,[15],inactive
same,outcome,[16],inactive
same,outcome,[18],inactive
same,outcome,[19],inactive
same,outcome,[20],inactive
O=C(O)C(F)(F)C(F)(F)OC(F)(F)F,outcome,[1],inactive
same,outcome,[2],inactive
same,outcome,[3],inactive
same,outcome,[4],inactive
same,outcome,[5],inactive
same,outcome,[6],inactive
same,outcome,[7],inactive
same,outcome,[8],inactive
same,outcome,[9],inactive
same,outcome,[10],inactive
same,outcome,[11],inactive
same,outcome,[12],inactive
same,outcome,[13],inactive
same,outcome,[14],inactive
same,outcome,[15],inactive
same,outcome,[16],inactive
same,outcome,[18],inactive
same,outcome,[19],inactive
same,outcome,[20],inactive
